{"source": "PubChem BioAssay AID1851", "about": "(National Center for Advancing Translational Sciences (NCATS), 2009)", "note": "Several values for one entry are separate records, joined by “and”; a condition that tells them apart may be missing. Identical values can stand only once. Among all 16,000 compounds or so, about 2,600 (16%) were called active. Roughly 20% stayed inconclusive and do not appear here. What follows is part of a selection rich in actives, with near analogues and random picks from the rest. A number with no mark means an inactive call. Calls follow the shape of the dose curve; as a rule, active = well fitted curve in the direction sought with a large enough effect; inconclusive = small, poorly fitted or top-dose-only effect, or effect the other way; inactive = no such curve, though single readings can be large or run the other way. % is scaled to controls: 0 for no effect and ±100 for the full control effect.", "data": [{"target": "Cytochrome P450 2D6 (Homo sapiens) (UniProt P10635)", "sequence (P10635 whole entry, looked up)": "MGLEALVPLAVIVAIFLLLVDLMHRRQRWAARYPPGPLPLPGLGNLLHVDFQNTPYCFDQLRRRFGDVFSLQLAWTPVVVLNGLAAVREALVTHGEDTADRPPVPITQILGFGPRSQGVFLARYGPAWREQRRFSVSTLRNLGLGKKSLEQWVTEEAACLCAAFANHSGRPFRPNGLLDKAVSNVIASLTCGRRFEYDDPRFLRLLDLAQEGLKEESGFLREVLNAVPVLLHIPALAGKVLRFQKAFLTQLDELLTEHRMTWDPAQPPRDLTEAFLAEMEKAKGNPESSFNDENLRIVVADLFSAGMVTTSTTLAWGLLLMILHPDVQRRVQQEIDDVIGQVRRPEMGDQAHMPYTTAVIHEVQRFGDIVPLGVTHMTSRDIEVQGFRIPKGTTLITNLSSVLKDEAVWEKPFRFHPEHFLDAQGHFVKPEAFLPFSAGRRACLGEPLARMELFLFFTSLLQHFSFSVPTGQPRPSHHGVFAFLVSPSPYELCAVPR", "assay": "Cytochrome panel assay with activity outcomes", "settings": "recombinant CYP, pro-luciferin dealkylation, luminescence, p450-cyp2d6; series mostly up to 57.1 µM; activity, negative = inhibition: at the top concentration", "description": "The P450 gene superfamily is involved in the metabolism and clearance of xenobiotics. This assay used various human CYP P450 isozymes to measure the dealkylation of various pro-luciferin substrates to luciferin. The luciferin is then measured by luminescence after the addition of a luciferase detection reagent. Pro-luciferin substrate concentration in the assay was equal to its KM for its CYP P450 isozyme. Inhibitors and some substrates limit the production of luciferin, and decrease measured luminescence.\nNCGC Assay Protocol Summary:\n1, Reagent, 2 uL, Isozyme and Pro-Luciferin\n2, Library compounds, 23 nl, 40 uM to 0.24 nM dilution series\n3, Controls, 23 nl, Isozyme specific inhibitor\n4, Reagent, 2 uL, NADPH regeneration solution\n5, Incubation time, 60 min, Isozyme specific temperature\n6, Reagent, 4ul, Detection reagent\n7, Incubation time, 20 min, Isozyme specific temperature\n8, Detection, 1 sec, ViewLux luminescent read\nThe luciferase-based P450-GloTM Screening Systems were obtained from Promega (Madison, WI) for CYP 1A2 (V9770), CYP 2C9 (V9790), CYP2 C19 (V9880), CYP 2D6 (V9890), and CYP 3A4 Luciferin-PPXE (V9910) and were adapted for 1,536-well microplates and an automated protocol. The control compounds furafylline for 1A2 (F124), sulfaphenazole for CYP 2C9 (S0758), ketoconazole for CYP 2C19 (K1003), quinidine for 2D6 (Q3625), and ketoconazole for 3A4 (K1003) were purchased from Sigma Aldrich (St. Louis, MO). Recombinant P450 enzymes were obtained from baculovirus constructs expressed in insect cells (BD/Gentest).\nMedium-binding white solid Kalypsys plates used. Mixtures kept on ice. 1A2: 10 nM 1A2, 100 uM Luc-ME, 100 mM KPO4; 2C9: 10 nM 2C9, 100 uM Luc-H, 25 mM KPO4; 2C19: 5 nM 2C19, 10 uM Luc-H EGE, 50 mM KPO4; 2D6: 5 nM 2D6, 30 uM Luc-ME EGE, 100 mM KPO4; 3A4: 10 nM, 25 uM Luc-PPXE. All amounts are reflected in their final concentration, working concentration is 2x.\nNADPH regeneration solution: 1.3 mM NADP+, 3.3 mM glucose-6-phosphate, 3.3 mM MgCl2, 0.4 U/mL glucose-6-phosphate dehydrogenase for all isozymes, 200 mM KPO4 for 3A4. Mixture prepared at RT but kept on ice during automated run.\nRT incubation in auxilliary plate hotel for 1A2, 2D6, and 3A4; 37C for 2C9 and 2C19.\nKeywords: P450, CYP1A2, CYP2C19, CYP2C9, CYP2D6, CYP3A4, Luciferase, MLSMR, MLSCN, NIH Roadmap, qHTS, NCGC", "values": [{"smiles": "CC1(C)CCC(C)(C)c2c1ccc(O)c2Cc1c(O)ccc2c1C(C)(C)CCC2(C)C", "activity, negative = inhibition": "4.74% [at 11.4 µM]"}, {"smiles": "O=C(Oc1ccccc1)N1CCC[C@@]2(CCN(C(c3ccccc3)c3ccccc3)C2)C1", "AC50": "5.01 µM (active)"}, {"smiles": "COc1ccc2[nH]cc(C3=CCNCC3)c2c1", "activity, negative = inhibition": "-4.23%"}, {"smiles": "CC(C)[C@H](CO)Nc1nc(Nc2cccc(Cl)c2)c2ncn(C(C)C)c2n1", "activity, negative = inhibition": "2.72%"}, {"smiles": "CN1C[C@H](C(=O)N[C@@]2(C)O[C@@]3(O)[C@H]4CCCN4C(=O)[C@@H](Cc4ccccc4)N3C2=O)C=C2c3cccc4[nH]cc(c34)C[C@@H]21", "activity, negative = inhibition": "-1.39% [at 11.4 µM]"}, {"smiles": "c1ccc2c(c1)-c1ccccc1C2N1CC2CCC(CC2)C1", "AC50": "3.98 µM (active)"}, {"smiles": "O=C(Oc1ccc(S(=O)(=O)F)cc1F)c1ccccc1Cl", "activity, negative = inhibition": "12.8% [at 11.4 µM]"}, {"smiles": "c1ccc(N2CCCC3(CCNCC3)C2)cc1", "AC50": "7.94 µM (active)"}, {"smiles": "C=CCO[C@@H](Cn1ccnc1)c1ccc(Cl)cc1Cl", "AC50": "5.01 µM (active)"}, {"smiles": "C/C(O)=C(/C#N)C(=O)Nc1cc(Br)ccc1Br", "activity, negative = inhibition": "2.34%"}, {"smiles": "CCOP(=O)(OCC)C(NC(C)=O)C(Cl)(Cl)Cl", "note": "(stereo unspecified)", "activity, negative = inhibition": "2.71%"}, {"smiles": "CC[C@@](O)(C(=O)O)c1cc2n(c(=O)c1CO)Cc1cc3ccccc3nc1-2", "activity, negative = inhibition": "10.4% [at 11.4 µM]"}, {"smiles": "Cc1nc2ccccc2cc1C[N+]12CN3CN(CN(C3)C1)C2", "activity, negative = inhibition": "-2.3% [at 11.4 µM]"}, {"smiles": "S=C(S)N1CCCC1", "activity, negative = inhibition": "-6.69%"}, {"smiles": "Cc1ncsc1CCCl", "AC50": "12.6 µM (active)"}, {"smiles": "C[C@@H]1CC[C@@H]2N(C1)C[C@H]1[C@@](O)([C@H](O)C[C@]3(O)[C@H]4CC[C@H]5[C@]6(O)O[C@]4(C[C@]13O)[C@@]5(C)CC[C@@H]6O)[C@@]2(C)O", "activity, negative = inhibition": "10.1% [at 11.4 µM]"}, {"smiles": "CC[n+]1c(/C=C/N(C)c2ccccc2)sc2ccc(Cl)cc21", "AC50": "0.0112 µM (active)"}, {"smiles": "C[C@@]12CC[C@H](O)C[C@@H]1CC[C@H]1[C@@H]2C[C@@H](O)[C@]2(C)[C@@H](C3=CC(=O)OC3)CC[C@]12O", "activity, negative = inhibition": "-7.6% [at 25.6 µM]"}, {"smiles": "CCN1C[C@@]2(COC)CC[C@H](O)[C@@]34[C@@H]2C[C@@H]([C@@H]13)[C@]1(O)C[C@@H](OC)C2C[C@H]4[C@H]1[C@H]2OC(C)=O", "activity, negative = inhibition": "1.85% [at 25.6 µM]"}, {"smiles": "CCNC(=O)[C@@H]1O[C@@H](n2cnc3c(N)ncnc32)[C@@H](O)[C@H]1O", "activity, negative = inhibition": "-3.38%"}, {"smiles": "O=c1[nH]c(=O)n([C@H]2C[C@H](O)[C@H](CO)O2)cc1/C=C\\Br", "AC50": "inactive"}, {"smiles": "CN(C)C=C1C(=O)N(C2CCCCC2)C(=O)N(C2CCCCC2)C1=O", "activity, negative = inhibition": "10.7%"}, {"smiles": "O=C(Oc1ccccc1)N1CCC2(CCN(Cc3nccs3)CC2)CC1", "activity, negative = inhibition": "3.3%"}, {"smiles": "O=C(c1cc(-c2ccccc2)nc2ccccc12)N1CCC2(CC1)OCCO2", "activity, negative = inhibition": "-2.96%"}, {"smiles": "NCCc1ccc(O)cc1", "activity, negative = inhibition": "-10.7%"}, {"smiles": "NCCCNCCSP(=O)(O)O", "activity, negative = inhibition": "-2.11%"}, {"smiles": "OC1(c2ccc(Cl)cc2)CCN(Cc2c[nH]c3ccccc23)CC1", "AC50": "0.316 µM (active)"}, {"smiles": "COC(=O)C(O)(c1c(C)[nH]c2ccccc12)C(F)(F)F", "note": "(stereo unspecified)", "activity, negative = inhibition": "-14.7%"}, {"smiles": "O=C1/C(=C\\c2ccccc2)C[C@@]2(O)[C@H]3Cc4ccc(O)c5c4[C@@]2(CCN3CC2CC2)[C@@H]1O5", "activity, negative = inhibition": "12.5%"}, {"smiles": "O=C(O)[C@@H]1[C@H](C(=O)O)[C@]2(Cl)C(Cl)=C(Cl)[C@@]1(Cl)C2(Cl)Cl", "activity, negative = inhibition": "-8.74% [at 11.4 µM]"}, {"smiles": "O=C(c1cc(=O)[nH]c2ccc(Br)cc12)N1CCC2(CC1)OCCO2", "activity, negative = inhibition": "1.7%"}, {"smiles": "C1C[C@@H]2CN(CCCN3CCOCC3)[C@@H](C1)O2", "activity, negative = inhibition": "-5.61% [at 11.4 µM]"}, {"smiles": "Oc1ccc2c3c1O[C@H]1c4[nH]c5c(c4C[C@@]4(O)[C@@H](C2)N(CC2CC2)CC[C@]314)C[C@]1(O)[C@H]2Cc3ccc(O)c4c3[C@@]1(CCN2CC1CC1)[C@@H]5O4", "activity, negative = inhibition": "-4.33%"}, {"smiles": "Cc1ccc(N2C(=O)/C(=C/c3ccc(CN(CCC#N)S(C)(=O)=O)o3)C(=O)NC2=S)cc1C", "activity, negative = inhibition": "4.47%"}, {"smiles": "CC(C)NP(=O)(NC(C)C)OP(=O)(NC(C)C)NC(C)C", "activity, negative = inhibition": "10.5%"}, {"smiles": "COc1ccc2c3c([nH]c2c1)C(C)=NCC3", "AC50": "3.98 µM (active)"}, {"smiles": "COc1ccc(OC)c([C@H](O)[C@H](C)N)c1", "activity, negative = inhibition": "-12.7% [at 25.6 µM]"}, {"smiles": "COc1cc(C[C@H](C)N)c(OC)cc1I", "AC50": "25.1 µM (active)"}, {"smiles": "Oc1ccc2c3c1O[C@H]1c4[nH]c5ccccc5c4C[C@]4(O)[C@H](C2)N(CC2CC2)CC[C@@]314", "AC50": "2.51 µM (active) and 631 nM (active)"}, {"smiles": "CCCc1cc2c(n1CCO)C(C)C1CN(C(=O)c3ccccc3)C(C)(C(=O)OC)C21", "note": "(stereo unspecified)", "activity, negative = inhibition": "-9.47%"}, {"smiles": "O=C1NC(=S)NC(=O)C1=Cc1cccc2cc3ccccc3cc12", "activity, negative = inhibition": "-0.164% [at 11.4 µM]"}]}]}
